mHTT CaM bind: mHTT-calmodulin interaction abrogation. P42858. AlphaScreen His-mHTT/GST-CaM binding, luminescence. inhibition, % at 15 µM. actives 3.6% (n = 190,000);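 further: 0% = both proteins with DMSO and 100% = one protein alone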
Pf apPOL inh: Pf-apPOL DNA polymerase inhibition; Recombinant Pf-apPOL, molecular beacon fluorescence, 1.5 h; AID 1794808; actives 0.25% (n = 210,000); inhibition, % at 10 µM
Active calls of the source: *; i = inactive; . = no result given; + = active, no number; ! = not confirmed by another sample. Only some compounds are listed: those with a hit (about 3.6% of all), similar ones and a draw of the others. No stated cut-off is given here; in the data, active means inhibition above about 50%; inactive means the rest.

SMILES	mHTT CaM bind	Pf apPOL inh
COc1cccc2cc(C(=O)Nc3nnc(Cc4ccc(Cl)s4)o3)oc12	-8	-12
O=C(Nc1c2c(nn1-c1ccc([N+](=O)[O-])cc1)CSC2)c1ccco1	28	17
COc1ccc(Br)cc1C1Nc2ccc(F)cc2C2C=CCC21 (configuration not stated)	73*	-2
O=C(NCCCN1CCOCC1)c1cc2n(n1)CCCN(Cc1ccc(Cl)cc1)C2=O	1	0
O=C(Cc1csc(NC(=O)c2cnccn2)n1)Nc1ccc(-n2cccn2)cc1	97*	-6
O=C(CSc1n[nH]c(-c2ccncc2)n1)c1ccc(O)c(O)c1	84*!	-1
Cc1cc(N2CCC(NC(=O)Nc3cccc(F)c3)C2=O)ccc1F (configuration not stated)	-3	4
Nc1c(C(=O)Nc2nccs2)sc2nc3c(cc12)CCCCC3	64*	6
CC1=NN(c2nc(-c3ccccc3)cs2)C(=O)/C1=C/c1ccc(C)s1	3	-9
COc1ccc(N(CC(=O)Nc2ccc(Br)c(C)c2)S(C)(=O)=O)c(OC)c1	54*	0
Cc1cc(S(=O)(=O)Nc2cccc(F)c2)c(C)c(S(=O)(=O)c2ccccc2)c1	9	0
COc1ccc(-c2csc(Nc3ccc(N(C)C)cc3)n2)cc1	89*	6
Cc1ccc2[nH]cc(CCN3CC(C(=O)Nc4cccc(Cl)c4)CC3=O)c2c1 (configuration not stated)	47	-2
O=C1Nc2c([N+](=O)[O-])cc([N+](=O)[O-])cc2S(=O)(=O)C1c1ccccc1 (configuration not stated)	4	-4
Cc1ccccc1CC(=O)N1CCc2cn(C)c3cccc(c23)C1	42	-2
CCNC(=O)c1nc(N2CCCC2)c2c(C)scc2n1	26	-4
CCC(=O)N1CCc2sc(S(=O)(=O)Nc3ccccc3C)cc2C1	5	-7
Cc1cc(CNS(=O)(=O)c2cccc(Cl)c2C)c(C)o1	-1	0
O=C(O)c1cc(N2C(=O)/C(=C/c3ccc(Cl)cc3)C=C2c2ccccc2)ccc1O	74*	-3
COc1ccc([N+](=O)[O-])cc1C1Oc2ccccc2C2CC(c3cccs3)=NN21 (configuration not stated)	28	0
CC(C)CN1CCC(C(=O)N2CCCC2)CC1	-4	88*
O=C(c1ccc(F)cc1)N1CCN(c2ccccc2)CC1	-2	-3
Cc1cc(NS(=O)(=O)c2ccc(Nc3nc(-c4c(C)nc5ncccn45)cs3)cc2)no1	22	-2
c1ccc2c(CCc3ccncc3)c[nH]c2c1	5	6
CCOc1ccc(NC(=O)N2CCC3(CC2)c2cccn2-c2ccc(C)cc2N3CC)cc1	52*	-3
SMILES	mHTT CaM bind	Pf apPOL inh
Nc1ccccc1-c1nnc(SCc2ccccc2)[nH]c1=O	2	4
N#C/C(=C\c1ccco1)c1nc(-c2ccc(Br)cc2)cs1	6	0
COc1cc(OC)cc(C(=O)NCCC2CCN(C(=O)NC3CCCCC3)CC2)c1	-5	-5
COc1ccc(/C=C2/C(=O)N(c3cccc(Cl)c3)N=C2C)cc1[N+](=O)[O-]	18	0
CC(NC(=O)CCc1c[nH]c2ccccc12)c1ccccc1 (configuration not stated)	4	-3
O=C(NCc1ccc(F)cc1Cl)C1CCCN(c2nccc3sccc23)C1 (configuration not stated)	-1	5
Oc1c(CN2CCN(Cc3ccc4cccnc4c3O)CC2)ccc2cccnc12	100*	-11
NC(=O)c1ccc(NS(=O)(=O)c2ccccc2[N+](=O)[O-])cc1	3	-2
Oc1ccc(Cl)cc1/C=C/c1ccc2cccc(O)c2n1	100*	8
COc1ccc([N+](=O)[O-])cc1NC(=O)COc1ccc(Cl)cc1	1	-2
O=C(Nc1ccc(Cl)cc1)N(Cc1cccnc1)Cc1ccccc1Cl	2	-14
Fc1cccc(/C=N/N2CCN(C3c4ccccc4-c4ccccc43)CC2)c1	i	.
O=C(CC1Sc2ccccc2NC1=O)Nc1cc(C(F)(F)F)ccc1Cl (configuration not stated)	-6	-4
Cc1cccc(N2CC(C(=O)Nc3ccc(Cl)cc3)CC2=O)c1C (configuration not stated)	22	-3
CC(=O)Nc1ccccc1NC(=O)COc1ccc(C(C)(C)C)cc1	2	2
COC(=O)c1ccc(NS(=O)(=O)c2ccc3[nH]c4c(c3c2)CCCCC4)cc1	68*	-1
O=C(O)c1cc(-c2ccccc2)nc2ccccc12	-2	-1
COc1nn(-c2ccccc2)c(=O)c(Cl)c1Cl	-7	-6
O=C1CC(C(=O)O)c2ccccc21 (configuration not stated)	.	7
O=C1Cc2ccccc2C1=C1Cc2ccccc2C1	.	12
CCN(CCNC(=O)C1CCCN(c2nnc3ccccn23)C1)c1ccccc1 (configuration not stated)	32	-1
CCCCC[C@@H](C)N1C[C@@H](COCc2ccccc2)Oc2cc(N3CCC[C@H]3C(N)=O)ccc2S1(=O)=O	43	-1
Cn1ncc(N2CCCC(C(=O)NCc3ccc4c(c3)OCO4)C2)cc1=O (configuration not stated)	3	-3
COc1cc(-c2[nH]nc3c2C(c2ccc(C(F)(F)F)cc2)C(C#N)=C(N)O3)cc(OC)c1OC (configuration not stated)	90*	-13
CCCc1ccc(Oc2c(-c3ccc(O)cc3O)n[nH]c2C)cc1	80*	-3
SMILES	mHTT CaM bind	Pf apPOL inh
COc1ccccc1N1CCN(CC(O)COc2ccc(Cl)cc2C)CC1 (configuration not stated)	75*	21
O=C(O)C1CCN(S(=O)(=O)c2ccc(Br)s2)CC1	-2	-2
CSc1ccc(N2CC(c3nnc(NC(=O)c4ccco4)o3)CC2=O)cc1 (configuration not stated)	65*	-2
COc1ccc([C@@H]2C[C@H](c3ccccc3)Oc3ccc(C(C)(C)C)cc32)cc1	-2	0
Clc1ccccc1C1CC(c2ccco2)=Nc2ccccc2S1 (configuration not stated)	51*	-2
CCN(CC)Cc1c(O)c(CN(CC)CC)c2oc(-c3ccccc3)cc(=O)c2c1O	100*	5
COc1ccccc1C(=O)O/N=C1\C=CC(=O)C=C1C	+	-1
O=[N+]([O-])c1cccc(N=Cc2cccc([N+](=O)[O-])c2O)c1	5	0
CCc1ccc(CN2C(=O)CCC2(C)C(=O)NC2CCCC2)cc1 (configuration not stated)	-5	-6
CCOc1ccc(S(=O)(=O)N=C2C=CC(=O)C(Br)=C2)cc1	73*	-5
Cc1ccc(-n2c(SCc3cccc([N+](=O)[O-])c3)nc3[nH]ncc3c2=O)cc1Cl	58*	0
CCOc1cccc2cc(C(=O)Nc3nnc(-c4ccno4)o3)oc12	14	79*
Clc1ccccc1CN1CCc2c([nH]c3ccccc23)C1	95*	-1
COc1ccc2c(c1)C(c1ccc3c(c1)OCO3)CC(=O)O2 (configuration not stated)	33	-1
COc1ccc(S(=O)(=O)N=C2C=C(Nc3cccc(C)c3)C(=O)c3ccccc32)cc1	91*	-16

Screening results deposited in PubChem BioAssay by University of Kansas High Throughput Screening Laboratory.
